In PMC7862700, “An all-to-all approach to the identification of sequence-specific readers for epigenetic DNA modifications on cytosine”:

How the values were obtained:
Assay in all cases: DAPPL (digital affinity profiling via proximity ligation, sequencing); 10 mM Tris-HCl pH 7.5, 50 mM NaCl, 1 mM DTT, 4% glycerol, room temperature, 30 min; GST-TFs on glutathione beads, 16-mer random dsDNA library, 0.1% formaldehyde crosslink after washing; high values mean tight binding
Details in all cases: protein: recombinant; tags: N-terminal GST; dsDNA, one strand shown
[1] = target: T1, ERF (Homo sapiens, UniProt P50548 1-548)
T1 sequence: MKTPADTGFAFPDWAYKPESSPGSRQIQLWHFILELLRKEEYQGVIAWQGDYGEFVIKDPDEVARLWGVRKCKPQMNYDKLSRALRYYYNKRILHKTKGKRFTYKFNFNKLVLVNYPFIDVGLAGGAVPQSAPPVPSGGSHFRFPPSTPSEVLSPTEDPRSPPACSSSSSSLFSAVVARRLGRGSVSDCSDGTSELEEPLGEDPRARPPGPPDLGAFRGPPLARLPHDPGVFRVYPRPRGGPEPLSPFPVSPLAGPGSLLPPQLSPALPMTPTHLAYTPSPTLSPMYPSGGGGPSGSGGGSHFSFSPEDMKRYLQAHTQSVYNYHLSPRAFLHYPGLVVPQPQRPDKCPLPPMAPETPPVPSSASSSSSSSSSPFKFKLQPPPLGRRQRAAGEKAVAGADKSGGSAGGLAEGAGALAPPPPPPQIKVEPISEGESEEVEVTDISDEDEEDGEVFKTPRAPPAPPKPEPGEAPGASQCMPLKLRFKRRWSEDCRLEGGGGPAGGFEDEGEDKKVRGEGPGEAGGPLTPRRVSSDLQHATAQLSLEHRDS
Summary of the method: (§1)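 Each value of binding signal is a hexamer's read frequency for a factor divided by the same hexamer's frequency in the tag-only sample. Barcoded, bead-captured GST fusions of human transcription factors made in yeast were pooled with that sample and incubated with 200 nmole of a random double-stranded 16-mer DNA library in Tris/NaCl/DTT/glycerol buffer at room temperature for 30 min. Washing, 0.1% formaldehyde crosslinking, proximity ligation, PCR and Illumina NextSeq500 sequencing followed.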

[2] = target: T2, ETV3L (Homo sapiens, UniProt Q6ZN32 1-361)
T2 sequence: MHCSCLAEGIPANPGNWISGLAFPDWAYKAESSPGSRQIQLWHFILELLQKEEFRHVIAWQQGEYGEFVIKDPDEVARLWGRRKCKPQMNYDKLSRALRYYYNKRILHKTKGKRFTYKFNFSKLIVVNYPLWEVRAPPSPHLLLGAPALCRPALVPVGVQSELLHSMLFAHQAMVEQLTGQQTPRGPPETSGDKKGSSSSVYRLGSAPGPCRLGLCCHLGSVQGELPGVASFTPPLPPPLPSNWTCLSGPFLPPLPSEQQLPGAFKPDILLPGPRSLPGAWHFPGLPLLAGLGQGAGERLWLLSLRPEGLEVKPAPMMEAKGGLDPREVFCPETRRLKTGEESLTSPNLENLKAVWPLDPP
Summary of the method: as §1

[3] = target: T3, ETS2 (Homo sapiens, UniProt P15036 1-469)
T3 sequence: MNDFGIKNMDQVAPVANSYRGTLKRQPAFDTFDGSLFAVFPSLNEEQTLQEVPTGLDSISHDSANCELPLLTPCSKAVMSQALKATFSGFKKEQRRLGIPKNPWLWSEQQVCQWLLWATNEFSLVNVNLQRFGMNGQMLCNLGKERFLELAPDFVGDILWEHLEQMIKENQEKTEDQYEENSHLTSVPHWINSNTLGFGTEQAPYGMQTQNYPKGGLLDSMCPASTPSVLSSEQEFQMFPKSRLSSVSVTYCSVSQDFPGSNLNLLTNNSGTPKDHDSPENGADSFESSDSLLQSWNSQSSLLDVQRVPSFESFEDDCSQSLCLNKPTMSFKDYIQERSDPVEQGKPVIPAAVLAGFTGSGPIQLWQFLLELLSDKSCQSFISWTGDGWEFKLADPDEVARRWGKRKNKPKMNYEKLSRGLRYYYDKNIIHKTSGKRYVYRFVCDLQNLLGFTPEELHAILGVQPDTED
Summary of the method: as §1

[4] = target: T4, SPDEF (Homo sapiens, UniProt O95238 1-335)
T4 sequence: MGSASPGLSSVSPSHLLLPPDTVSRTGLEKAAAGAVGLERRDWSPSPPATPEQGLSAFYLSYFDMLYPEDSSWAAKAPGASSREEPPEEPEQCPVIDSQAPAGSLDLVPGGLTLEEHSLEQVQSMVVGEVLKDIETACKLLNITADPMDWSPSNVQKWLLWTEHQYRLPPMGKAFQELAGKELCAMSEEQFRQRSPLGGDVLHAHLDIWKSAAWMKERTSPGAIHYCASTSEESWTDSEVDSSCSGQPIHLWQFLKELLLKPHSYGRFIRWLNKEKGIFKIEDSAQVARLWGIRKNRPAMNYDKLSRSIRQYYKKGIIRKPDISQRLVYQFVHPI
Summary of the method: as §1

[5] = target: T5, ETV7 (Homo sapiens, UniProt Q9Y603 1-341)
T5 sequence: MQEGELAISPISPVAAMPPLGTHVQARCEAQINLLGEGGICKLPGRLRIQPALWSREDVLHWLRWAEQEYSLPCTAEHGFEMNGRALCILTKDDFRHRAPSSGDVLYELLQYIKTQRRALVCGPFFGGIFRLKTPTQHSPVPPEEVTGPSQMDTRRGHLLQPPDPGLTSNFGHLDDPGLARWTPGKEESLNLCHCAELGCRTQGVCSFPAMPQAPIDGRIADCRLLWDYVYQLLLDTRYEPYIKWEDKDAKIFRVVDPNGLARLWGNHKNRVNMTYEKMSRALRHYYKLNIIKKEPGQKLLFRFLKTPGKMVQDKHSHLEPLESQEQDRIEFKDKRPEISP
Summary of the method: as §1

[6] = target: T6, ELF5 (Homo sapiens, UniProt Q9UKW6-2 1-255)
T6 sequence: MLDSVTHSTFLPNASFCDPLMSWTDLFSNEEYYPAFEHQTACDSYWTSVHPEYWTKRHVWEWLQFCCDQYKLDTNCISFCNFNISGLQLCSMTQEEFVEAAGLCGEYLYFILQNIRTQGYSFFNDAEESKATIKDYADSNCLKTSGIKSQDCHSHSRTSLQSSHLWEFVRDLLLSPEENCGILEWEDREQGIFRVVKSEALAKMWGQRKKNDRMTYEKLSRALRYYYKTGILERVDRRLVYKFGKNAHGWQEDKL
Summary of the method: as §1

[7] = target: T7, ETV3 (Homo sapiens, UniProt P41162-2 1-143)
T7 sequence: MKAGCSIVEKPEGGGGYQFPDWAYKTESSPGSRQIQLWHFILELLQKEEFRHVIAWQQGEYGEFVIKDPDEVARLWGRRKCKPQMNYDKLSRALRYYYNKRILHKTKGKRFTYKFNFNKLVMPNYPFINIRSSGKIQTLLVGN
Summary of the method: as §1

[8] = target: ETV6 (Homo sapiens, UniProt P41212 1-452)
Summary of the method: as §1

ETV6, sequence (P41212 whole entry): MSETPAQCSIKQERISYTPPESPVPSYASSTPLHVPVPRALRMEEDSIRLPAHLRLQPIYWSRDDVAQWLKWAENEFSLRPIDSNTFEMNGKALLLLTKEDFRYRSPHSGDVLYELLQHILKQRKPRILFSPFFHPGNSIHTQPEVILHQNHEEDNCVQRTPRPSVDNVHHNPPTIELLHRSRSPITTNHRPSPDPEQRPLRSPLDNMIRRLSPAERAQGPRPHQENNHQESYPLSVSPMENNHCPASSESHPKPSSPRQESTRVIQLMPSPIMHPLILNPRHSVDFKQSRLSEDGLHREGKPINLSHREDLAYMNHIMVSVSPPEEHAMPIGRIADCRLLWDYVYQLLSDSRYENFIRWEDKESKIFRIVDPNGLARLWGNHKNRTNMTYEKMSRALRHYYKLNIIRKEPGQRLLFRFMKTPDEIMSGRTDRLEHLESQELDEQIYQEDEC

Row | Sequence | binding signal [1] | binding signal [2] | binding signal [3] | binding signal [4] | binding signal [5] | binding signal [6] | binding signal [7] | binding signal [8]
1 | TGCTAC | 1.39 fold enrichment (6-mer frequency, TF over GST control) | 1.3 fold enrichment (6-mer frequency, TF over GST control) | 1.23 fold enrichment (6-mer frequency, TF over GST control) | 1.26 fold enrichment (6-mer frequency, TF over GST control) | 1.23 fold enrichment (6-mer frequency, TF over GST control) | 1.17 fold enrichment (6-mer frequency, TF over GST control) | 1.23 fold enrichment (6-mer frequency, TF over GST control) | 1.16 fold enrichment (6-mer frequency, TF over GST control)
2 | CCGCAA | 1.19 fold enrichment (6-mer frequency, TF over GST control) | 1.23 fold enrichment (6-mer frequency, TF over GST control) | 1.47 fold enrichment (6-mer frequency, TF over GST control) | 1.36 fold enrichment (6-mer frequency, TF over GST control) | 1.32 fold enrichment (6-mer frequency, TF over GST control) | 1.39 fold enrichment (6-mer frequency, TF over GST control) | 1.3 fold enrichment (6-mer frequency, TF over GST control) | 1.33 fold enrichment (6-mer frequency, TF over GST control)
3 | GAAATG | 1.5 fold enrichment (6-mer frequency, TF over GST control) | 1.59 fold enrichment (6-mer frequency, TF over GST control) | 1.63 fold enrichment (6-mer frequency, TF over GST control) | 1.45 fold enrichment (6-mer frequency, TF over GST control) | 1.6 fold enrichment (6-mer frequency, TF over GST control) | 1.87 fold enrichment (6-mer frequency, TF over GST control) | 1.68 fold enrichment (6-mer frequency, TF over GST control) | 1.75 fold enrichment (6-mer frequency, TF over GST control)
4 | CGACTT | 1.62 fold enrichment (6-mer frequency, TF over GST control) | 1.62 fold enrichment (6-mer frequency, TF over GST control) | 1.76 fold enrichment (6-mer frequency, TF over GST control) | 1.54 fold enrichment (6-mer frequency, TF over GST control) | 1.53 fold enrichment (6-mer frequency, TF over GST control) | 1.72 fold enrichment (6-mer frequency, TF over GST control) | 1.78 fold enrichment (6-mer frequency, TF over GST control) | 1.79 fold enrichment (6-mer frequency, TF over GST control)
5 | CACCCT | 1.09 fold enrichment (6-mer frequency, TF over GST control) | 1.26 fold enrichment (6-mer frequency, TF over GST control) | 1.09 fold enrichment (6-mer frequency, TF over GST control) | 1.13 fold enrichment (6-mer frequency, TF over GST control) | 1.04 fold enrichment (6-mer frequency, TF over GST control) | 1.11 fold enrichment (6-mer frequency, TF over GST control) | 1.24 fold enrichment (6-mer frequency, TF over GST control) | 1.05 fold enrichment (6-mer frequency, TF over GST control)
6 | GCTGTT | 1.08 fold enrichment (6-mer frequency, TF over GST control) | 1.1 fold enrichment (6-mer frequency, TF over GST control) | 1.09 fold enrichment (6-mer frequency, TF over GST control) | 1.08 fold enrichment (6-mer frequency, TF over GST control) | 1.21 fold enrichment (6-mer frequency, TF over GST control) | 1.04 fold enrichment (6-mer frequency, TF over GST control) | 1.15 fold enrichment (6-mer frequency, TF over GST control) | 1.03 fold enrichment (6-mer frequency, TF over GST control)
7 | AATCAG | 1.05 fold enrichment (6-mer frequency, TF over GST control) | 1.15 fold enrichment (6-mer frequency, TF over GST control) | 1.08 fold enrichment (6-mer frequency, TF over GST control) | 1.01 fold enrichment (6-mer frequency, TF over GST control) | 1.12 fold enrichment (6-mer frequency, TF over GST control) | 1.04 fold enrichment (6-mer frequency, TF over GST control) | 1.07 fold enrichment (6-mer frequency, TF over GST control) | 1.14 fold enrichment (6-mer frequency, TF over GST control)
8 | TGCCTG | 1.46 fold enrichment (6-mer frequency, TF over GST control) | 1.28 fold enrichment (6-mer frequency, TF over GST control) | 1.28 fold enrichment (6-mer frequency, TF over GST control) | 1.36 fold enrichment (6-mer frequency, TF over GST control) | 1.17 fold enrichment (6-mer frequency, TF over GST control) | 1.27 fold enrichment (6-mer frequency, TF over GST control) | 1.31 fold enrichment (6-mer frequency, TF over GST control) | 1.18 fold enrichment (6-mer frequency, TF over GST control)
9 | CGATAA | 1.11 fold enrichment (6-mer frequency, TF over GST control) | 1.09 fold enrichment (6-mer frequency, TF over GST control) | 1.14 fold enrichment (6-mer frequency, TF over GST control) | 1.02 fold enrichment (6-mer frequency, TF over GST control) | 1.08 fold enrichment (6-mer frequency, TF over GST control) | 1.03 fold enrichment (6-mer frequency, TF over GST control) | 1.06 fold enrichment (6-mer frequency, TF over GST control) | 1.09 fold enrichment (6-mer frequency, TF over GST control)
